# Test results published in PubChem BioAssay (EPA / NIEHS).
# Calls of active or inactive are those of the source. How the source made its calls: active means hit-call score of the fitted dose curve at least 0.9, where 1 is the maximum; inactive means score below 0.9.
# Target: Aryl hydrocarbon receptor (Homo sapiens) (UniProt P35869)
# Test: ATG_Ahr_CIS: Attagene CIS-FACTORIAL HepG2 Assay for human Aryl Hydrocarbon Receptor (Ahr) (AID 2282930)
# Conditions: HepG2 AhR cis-factorial reporter transcription; actives raise or lower the signal
# Description: ATG_CIS is a cell-based, multiplexed-readout assay that uses HepG2, a human liver cell line, with measurements taken at 24 hours after chemical dosing in a 24-well plate.ATG_Ahr_CIS is one of 52 assay component(s) measured or calculated from the ATG_CIS assay. It is designed to make measurements of mRNA induction, a form of inducible reporter, as detected with fluorescence intensity signals by Reverse transcription polymerase chain reaction (RT-PCR) and Capillary electrophoresis technology.Data from the assay component ATG_Ahr_CIS was analyzed into 1 assay endpoint. This assay endpoint, ATG_Ahr_CIS, was analyzed with bidirectional fitting relative to DMSO as the negative control and baseline of activity. Using a type of inducible reporter, measures of mRNA for gain or loss-of-signal activity can be used to understand the reporter gene at the transcription factor-level as they relate to the gene AHR. Furthermore, this assay endpoint can be referred to as a primary readout, because this assay has produced multiple assay endpoints where this one serves a reporter gene function. To generalize the intended target to other relatable targets, this assay endpoint is annotated to the dna binding intended target family, where the subfamily is basic helix-loop-helix protein.
# Human liver HepG2 cells are transiently transfected with multiple reporter transcription units (MRTUs) in 6-well plates using FuGene 6 reagent (Roche; 3 ml FuGene/1 mg DNA). The MRTU constructs are regulated by a cis-regulating element (promoter). […] A major difference between the CIS and TRANS system is that in CIS activities of endogenous TFs are measured, whereas the TRANS assay evaluates changes in activities of exogenous, chimeric NR-Gal4 proteins. […] At the end of 24 hour incubation, total RNA was isolated using TriZol reagent (Invitrogen). The isolated RNA is then reverse-transcribed using oligo(dT) primer and Mo-MLV reverse transcriptase (Invitrogen) with DNAse I (Ambion) treatment for 30 min. The one-tenth of the produced cDNA was amplified by PCR using Taq DNA polymerase (Invitrogen) and two reporter sequence-specific primers. The PCR products were fluorescently labeled by primer extension with 6-arboxyfluorescein (6-FAM) 5'-labeled reporter sequence-specific primer (2 min at 95 C, 20 s at 68 C and 10 min at 72 C) and these products were digested with 5U of HpaI (New England Biolabs) for 2h at 37 C. […] The raw capillary electrophoresis data was processed using Attagraph software (Attagene).
# Sequence of Aryl hydrocarbon receptor (Homo sapiens) (P35869 whole entry, looked up): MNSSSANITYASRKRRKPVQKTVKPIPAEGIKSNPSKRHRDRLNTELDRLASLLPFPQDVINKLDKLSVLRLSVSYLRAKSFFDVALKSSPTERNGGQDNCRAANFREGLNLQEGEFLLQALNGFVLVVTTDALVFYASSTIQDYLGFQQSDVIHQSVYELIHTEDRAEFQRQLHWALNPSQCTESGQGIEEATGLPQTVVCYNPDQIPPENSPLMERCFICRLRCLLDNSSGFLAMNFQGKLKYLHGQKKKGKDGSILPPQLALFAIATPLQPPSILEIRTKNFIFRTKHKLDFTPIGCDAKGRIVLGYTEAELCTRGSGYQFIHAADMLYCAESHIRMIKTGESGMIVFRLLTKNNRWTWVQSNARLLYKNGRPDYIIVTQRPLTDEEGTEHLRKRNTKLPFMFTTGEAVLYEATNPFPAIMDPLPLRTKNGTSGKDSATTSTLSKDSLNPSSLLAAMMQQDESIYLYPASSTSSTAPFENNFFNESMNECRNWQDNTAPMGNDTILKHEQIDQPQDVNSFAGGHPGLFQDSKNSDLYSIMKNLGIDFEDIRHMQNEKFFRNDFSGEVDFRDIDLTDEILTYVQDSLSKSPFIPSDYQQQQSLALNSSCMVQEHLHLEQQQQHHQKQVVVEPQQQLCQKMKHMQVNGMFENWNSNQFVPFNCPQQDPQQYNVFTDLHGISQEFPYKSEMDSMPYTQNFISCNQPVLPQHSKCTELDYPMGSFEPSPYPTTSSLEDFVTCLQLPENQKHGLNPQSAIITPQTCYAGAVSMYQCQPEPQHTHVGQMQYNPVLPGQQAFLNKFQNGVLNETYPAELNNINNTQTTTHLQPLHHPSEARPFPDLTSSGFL
Compound,outcome,AC50
CCC[Si](OC)(OC)OC,inactive,
Nc1ncnc2nc[nH]c12,inactive,
C=CCCCCCCCCO,,29.3 µM (active)
CCC(C)(O)CCCC(C)C (stereo not given),inactive,
CCOC(=O)[C@H](O)[C@@H](O)C(=O)OCC,inactive,
Nc1ccc(C(=O)O)cc1,inactive,
Cn1cccc1,inactive,
Clc1cc(Cl)c(Cl)c(Cl)c1Cl,inactive,
COc1ccc(-c2coc3cc(O)cc(O)c3c2=O)cc1,,27 µM (active)
CCCCCCCO,inactive,
CCCCCC[C@@H](O)C/C=C\CCCCCCCC(=O)OCC(O)CO (stereo not given in full),inactive,
CCC(C)c1ccccc1 (stereo not given),inactive,
CCc1occc(=O)c1O,,65.6 µM (active)
C=C(C)OC(C)=O,inactive,
C=CC(=O)NCOCCCC,inactive,
O=C(Oc1ccccc1)c1ccccc1C(=O)Oc1ccccc1,inactive,
Oc1ccc(-c2ccccc2)c(Cl)c1,inactive,
CCCCCCCCCC[N+](C)(CCCCCCCCCC)CCC[Si](OC)(OC)OC,inactive,
CCNc1nc(NC(C)(C)C)nc(OC)n1,inactive,
N#Cc1ccc(C(c2ccc(C#N)cc2)n2cncn2)cc1,inactive,

Compound,outcome,AC50
CCN1CN(CC)CN(CC)C1,inactive,
Cc1ccc2c(c1)CCCN2,,20.2 µM (active)
CC(=O)C(C)C,inactive,
O=C(O)CCC(=O)O,inactive,
[Cl][Sc]([Cl])[Cl],,0.188 µM (active)
CC1=C(O)C(=O)C(C)O1 (stereo not given),inactive,
CC=CC(=O)OCC(C)C,inactive,
CC(C)C(=O)OCCc1ccccc1,inactive,
C=C(C)C(=O)OCCCCCCCCCCCC,inactive,
CC=C(C)C=CC=C(C)C,inactive,
CC(=O)c1ccccc1O,inactive,
Oc1ccccc1Cc1ccccc1O,inactive,
COc1cc(O)c(C(=O)c2ccccc2)cc1S(=O)(=O)O,inactive,
C=C(C)C(=O)OCCOC(=O)C(=C)C,inactive,
Cc1ccc([N+](=O)[O-])cc1N,,1.51 µM (active)
O=C(OCCc1ccccc1)c1ccccc1,inactive,
C=Cc1ccc(OC(C)=O)cc1,inactive,
C1CCSC1,inactive,
COC(=O)C=Cc1ccccc1,inactive,
CCC(=O)C1CC(C(C)C)CC=C1C (stereo not given),inactive,
